Assay results taken from PubChem BioAssay (EPA / NIEHS).
Values joined by “and” are separate entries in the source; they are usually repeats but may differ in a detail not shown here. Identical values can stand only once. Where a structure was tested more than once in an assay, its records may differ in their call. Active and inactive are the calls of the source. Rule for the calls: active = hit-call score of the fitted dose curve at least 0.9, where 1 is the maximum; inactive = score below 0.9.

Tests used:
[1] = target: Bile acid receptor (Homo sapiens) (UniProt Q96RI1); assay: ATG_IR1_CIS: Attagene CIS-FACTORIAL HepG2 Assay for human Nuclear Receptor Subfamily 1 Group H Member 4 (NR1H4), IR1 submotif (AID 2282946); conditions: IR1 reporter transcription, actives raise or lower the signal
Outline: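 Fluorescence of capillary-separated, HpaI-digested RT-PCR reporter products gave IR1-element mRNA induction in HepG2 cells 24 h after dosing. Endogenous transcription factors drove the cis-regulated reporters; activity was fitted bidirectionally against DMSO.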

[2] = ATG_GRE_CIS: Attagene CIS-FACTORIAL HepG2 Assay for human Glucocorticoid Response Elements (GRE) (AID 2282947); conditions: HepG2 GRE cis-reporter, Attagene multiplex mRNA; actives raise or lower the signal
Outline: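 Read-out: fluorescent reporter-transcript fragments separated by capillary electrophoresis after RT-PCR. Transiently transfected HepG2 cells carrying cis-element-driven reporter units were dosed for 24 h; gain or loss of signal fitted against DMSO control.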

[3] = ATG_ISRE_CIS: Attagene CIS-FACTORIAL HepG2 Assay for human Interferon Regulatory Factor 1 (IRF1) binding to an Interferon-Stimulated Response Element (ISRE) (AID 2282948); conditions: HepG2 ISRE cis-reporter (Attagene), mRNA transcription readout; actives raise or lower the signal
Outline: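 Signal reflects induction or loss of ISRE-linked reporter mRNA in transiently transfected HepG2 cells after a 24 h treatment, detected by fluorescent RT-PCR fragments on capillary electrophoresis and normalised to DMSO.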

[4] = ATG_M_32_CIS: Attagene CIS-FACTORIAL HepG2 Assay for M32 Transcription Factor (Internal Marker) (AID 2282949); conditions: HepG2 Attagene cis-factorial M32 reporter, mRNA; actives raise or lower the signal;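 note: background control marker of the multiplexed CIS panel rather than a real target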
Outline: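 Transient MRTU transfection of HepG2; 24 h compound treatment; TriZol RNA, oligo(dT) RT, reporter PCR, 6-FAM primer extension, HpaI cut, CE. Gain/loss of signal vs DMSO.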

[5] = ATG_M_06_CIS: Attagene CIS-FACTORIAL HepG2 Assay for M06 Transcription Factor (Internal Marker) (AID 2282950); conditions: HepG2 Attagene CIS-FACTORIAL M06 internal marker reporter; actives raise or lower the signal
Outline: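 Serves as a background control readout. Transfected HepG2 exposed to compounds for 24 h, then reporter transcripts quantified by fluorescent RT-PCR and capillary electrophoresis. Both directions fitted against DMSO baseline.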

[6] = target: Hypoxia-inducible factor 1-alpha (Homo sapiens) (UniProt Q16665); assay: ATG_HIF1a_CIS: Attagene CIS-FACTORIAL HepG2 Assay for human Hypoxia Inducible Factor 1 (HIF1A) (AID 2282951); conditions: HepG2 Attagene cis-factorial HIF1a reporter transcription; actives raise or lower the signal
Outline: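 HepG2, transient cis-reporter library, 24 h dosing. RNA → RT (oligo dT) → PCR → 6-FAM primer extension → HpaI → CE. Bidirectional curve fit vs DMSO.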

[7] = target: Hepatocyte nuclear factor 6 (Homo sapiens) (UniProt Q9UBC0); assay: ATG_HNF6_CIS: Attagene CIS-FACTORIAL HepG2 Assay for human Hepatocyte Nuclear Factor 6 (HNF6) (AID 2282952); conditions: HepG2 Attagene cis-factorial HNF6 reporter transcription; actives raise or lower the signal
Outline: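 Using cis-element reporters in HepG2 liver cells, the assay tracks endogenous factor-driven transcription 24 h post-dosing. Signal comes from 6-FAM-labelled, HpaI-digested RT-PCR fragments, with gain or loss scored against DMSO.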

[8] = target: Heat shock factor protein 1 (Homo sapiens) (UniProt Q00613); assay: ATG_HSE_CIS: Attagene CIS-FACTORIAL HepG2 Assay for human Heat Shock Transcription Factor 1 (HSE) (AID 2282953); conditions: HepG2 HSE cis-reporter, Attagene RNA transcription; actives raise or lower the signal
Outline: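 Endogenous transcription factor activity in transiently transfected HepG2, read as reporter mRNA by RT-PCR with fluorescent capillary electrophoresis after 24 h. Gain or loss of signal fitted versus DMSO baseline.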

[9] = ATG_PBREM_CIS: Attagene CIS-FACTORIAL HepG2 Assay for human Phenobarbital-responsive Enhancer Module (PBREM) (AID 2282955); conditions: HepG2 PBREM cis-reporter, Attagene multiplexed transcription; actives raise or lower the signal
Outline: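 HepG2, transient MRTU transfection, 24 h dosing; RNA → oligo(dT) RT → PCR → 6-FAM extension → HpaI → CE. Bidirectional fit vs DMSO.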

[10] = target: Paired box protein Pax-6 (Homo sapiens) (UniProt P26367); assay: ATG_Pax6_CIS: Attagene CIS-FACTORIAL HepG2 Assay for human Paired Box 6 (PAX6) (AID 2282956); conditions: HepG2 CIS-FACTORIAL PAX6 reporter transcription, RNA readout; actives raise or lower the signal
Outline: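 Values derive from bidirectional curve fitting of reporter mRNA signal relative to DMSO. HepG2 cells bearing transfected cis-regulated MRTUs were exposed for 24 h; transcripts were read by RT-PCR and capillary electrophoresis.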

[11] = ATG_PXRE_CIS: Attagene CIS-FACTORIAL HepG2 Assay for human Pregnane X Receptor Element (PXRE) (AID 2282957); conditions: HepG2 Attagene CIS-FACTORIAL PXRE reporter, mRNA; actives raise or lower the signal
Outline: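 Using HepG2 transfected with multiple reporter transcription units, endogenous factor-driven transcription was scored as reporter mRNA after 24 h exposure.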

[12] = ATG_PPRE_CIS: Attagene CIS-FACTORIAL HepG2 Assay for human Peroxisome Proliferator-activated Response Element (PPRE) (AID 2282958); conditions: HepG2 PPRE cis-element reporter, Attagene transcription factor profiling; actives raise or lower the signal
Outline: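 Transcript-level reporter induction in transfected HepG2 cells after 24 h chemical exposure, quantified by fluorescence from RT-PCR products separated by capillary electrophoresis.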

[13] = ATG_RORE_CIS: Attagene CIS-FACTORIAL HepG2 Assay for human RAR-related Orphan Receptor Element (RORE) (AID 2282959); conditions: HepG2 Attagene cis-factorial RORE reporter, mRNA; actives raise or lower the signal
Outline: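 Multiplexed reporter assay measuring mRNA induction from a cis promoter element in transiently transfected HepG2 cells after 24 h treatment. Detection via RT-PCR and capillary electrophoresis fluorescence; DMSO serves as baseline.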

[14] = ATG_Sox_CIS: Attagene CIS-FACTORIAL HepG2 Assay for human SRY-box transcription factor (SOX) (AID 2282960); conditions: HepG2 Attagene cis-factorial SOX reporter, mRNA; actives raise or lower the signal
Outline: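 Cells were transfected with reporter constructs under cis-regulatory promoters, then exposed to chemicals for 24 h. Reporter transcripts were quantified by fluorescence after RT-PCR and capillary electrophoresis; activity was fitted in both directions against DMSO.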

[15] = target: Transcription factor Sp1 (Homo sapiens) (UniProt P08047); assay: ATG_Sp1_CIS: Attagene CIS-FACTORIAL HepG2 Assay for human Specificity Protein 1 (Sp1) (AID 2282961); conditions: HepG2 Sp1 cis-reporter transcription, actives raise or lower the signal
Outline: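 Measures mRNA induction of an Sp1-linked reporter in HepG2 cells 24 h post-dosing. Multiplexed reporters read by RT-PCR and capillary electrophoresis; DMSO serves as negative control and baseline.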

[16] = ATG_SREBP_CIS: Attagene CIS-FACTORIAL HepG2 Assay for human Sterol Regulatory Element Binding (SREBP) (AID 2282962); conditions: HepG2 Attagene cis-factorial SREBP reporter, mRNA; actives raise or lower the signal
Outline: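 Values derive from bidirectional curve fitting with DMSO as baseline. The underlying measurement is reporter mRNA from cis-element-regulated units in transiently transfected HepG2, quantified by RT-PCR and capillary electrophoresis after 24 h exposure.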

[17] = target: Signal transducer and activator of transcription 3 (Homo sapiens) (UniProt P40763); assay: ATG_STAT3_CIS: Attagene CIS-FACTORIAL HepG2 Assay for human Signal Transducer and Activator of Transcription 3 (STAT3) (AID 2282963); conditions: HepG2, Attagene cis-factorial STAT3 reporter transcription; actives raise or lower the signal
Outline: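 Readout: fluorescent reporter mRNA fragments resolved by capillary electrophoresis. Setup: HepG2 transfected with MRTUs reporting endogenous transcription-factor activity, dosed 24 h. Gain or loss of signal fitted bidirectionally against DMSO control.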

[18] = ATG_TA_CIS: Attagene CIS-FACTORIAL HepG2 Assay for human TA Basal Promoter (AID 2282964); conditions: HepG2 Attagene CIS-factorial TA basal promoter reporter; actives raise or lower the signal
Outline: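 Background-control readout: TA basal promoter reporter mRNA, fitted in both directions relative to DMSO. Measured by RT-PCR and capillary electrophoresis 24 hours after treating HepG2 human liver cells transiently carrying multiplexed cis-regulated reporter constructs.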

[19] = ATG_MRE_CIS: Attagene CIS-FACTORIAL HepG2 Assay for human Metal Responsive Element (MRE) (AID 2282954); conditions: HepG2 MRE cis-reporter transcription, Attagene multiplex; actives raise or lower the signal
Outline: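 RT-PCR/capillary electrophoresis readout of reporter mRNA, 24 h post-dosing, in HepG2 cells transfected with multiplexed cis-regulated reporter constructs. Gain or loss of signal fitted bidirectionally against DMSO baseline.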

[20] = ATG_TCF_b_cat_CIS: Attagene CIS-FACTORIAL HepG2 Assay for human T-Cell-Factor with beta-catenin (TCF/b-cat) (AID 2282965); conditions: HepG2 TCF/beta-catenin cis-reporter transcription, actives raise or lower the signal
Outline: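 Cells of the HepG2 line carry transiently transfected reporter units whose promoters respond to endogenous factors. Twenty-four hours post-dosing, reporter mRNA induction is measured by fluorescent RT-PCR and capillary electrophoresis, with DMSO as baseline.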

Measured: AC50

Sequence of Heat shock factor protein 1 (Homo sapiens) (Q00613 whole entry, looked up): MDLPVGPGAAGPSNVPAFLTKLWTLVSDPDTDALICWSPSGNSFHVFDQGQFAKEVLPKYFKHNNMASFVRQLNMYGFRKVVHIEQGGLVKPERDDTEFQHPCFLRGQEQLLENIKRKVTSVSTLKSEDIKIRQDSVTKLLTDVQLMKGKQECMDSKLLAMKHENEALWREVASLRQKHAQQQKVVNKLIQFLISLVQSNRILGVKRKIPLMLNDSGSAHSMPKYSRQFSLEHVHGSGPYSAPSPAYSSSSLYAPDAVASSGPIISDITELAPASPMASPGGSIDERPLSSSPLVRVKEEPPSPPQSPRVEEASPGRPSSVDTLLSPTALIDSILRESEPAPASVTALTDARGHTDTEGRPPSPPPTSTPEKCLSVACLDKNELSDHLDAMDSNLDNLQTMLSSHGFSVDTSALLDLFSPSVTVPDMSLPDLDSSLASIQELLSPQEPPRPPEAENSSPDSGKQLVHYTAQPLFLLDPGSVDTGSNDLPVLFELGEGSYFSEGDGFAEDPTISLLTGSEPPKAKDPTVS
Sequence of Transcription factor Sp1 (Homo sapiens) (P08047 whole entry, looked up): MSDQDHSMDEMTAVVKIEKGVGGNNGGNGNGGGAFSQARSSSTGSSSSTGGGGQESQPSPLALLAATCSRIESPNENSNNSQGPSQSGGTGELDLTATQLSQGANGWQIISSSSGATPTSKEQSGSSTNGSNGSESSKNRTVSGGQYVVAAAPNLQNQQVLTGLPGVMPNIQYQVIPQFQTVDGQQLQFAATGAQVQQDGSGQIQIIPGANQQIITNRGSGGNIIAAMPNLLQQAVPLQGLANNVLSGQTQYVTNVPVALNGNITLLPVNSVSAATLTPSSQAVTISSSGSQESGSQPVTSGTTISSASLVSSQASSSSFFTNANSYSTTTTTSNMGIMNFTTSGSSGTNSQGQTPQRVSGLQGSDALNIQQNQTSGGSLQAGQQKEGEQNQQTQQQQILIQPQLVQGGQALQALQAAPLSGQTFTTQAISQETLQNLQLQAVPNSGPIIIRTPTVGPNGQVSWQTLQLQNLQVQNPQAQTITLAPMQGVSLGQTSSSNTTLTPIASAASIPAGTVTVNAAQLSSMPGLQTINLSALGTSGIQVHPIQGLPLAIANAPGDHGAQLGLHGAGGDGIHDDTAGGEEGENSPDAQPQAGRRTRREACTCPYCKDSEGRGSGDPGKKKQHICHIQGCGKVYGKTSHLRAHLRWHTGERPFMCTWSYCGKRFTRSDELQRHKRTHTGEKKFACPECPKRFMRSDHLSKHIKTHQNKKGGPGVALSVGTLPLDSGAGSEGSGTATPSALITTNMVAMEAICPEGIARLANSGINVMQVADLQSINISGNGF
Sequence of Hepatocyte nuclear factor 6 (Homo sapiens) (Q9UBC0 whole entry, looked up, the tested form may be a part): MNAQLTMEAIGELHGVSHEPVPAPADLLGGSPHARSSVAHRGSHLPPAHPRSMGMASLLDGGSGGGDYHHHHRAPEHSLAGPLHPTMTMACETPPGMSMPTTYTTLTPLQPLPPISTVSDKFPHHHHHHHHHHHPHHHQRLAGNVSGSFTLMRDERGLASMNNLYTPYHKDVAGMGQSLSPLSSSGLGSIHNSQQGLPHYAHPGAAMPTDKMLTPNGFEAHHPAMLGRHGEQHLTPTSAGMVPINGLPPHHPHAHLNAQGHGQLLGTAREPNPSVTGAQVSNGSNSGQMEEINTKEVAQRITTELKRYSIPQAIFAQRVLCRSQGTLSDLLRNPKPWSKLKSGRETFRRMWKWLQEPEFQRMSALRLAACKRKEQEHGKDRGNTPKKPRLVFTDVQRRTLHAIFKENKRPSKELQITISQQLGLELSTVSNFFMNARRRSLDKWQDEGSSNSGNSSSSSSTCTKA
Sequence of Paired box protein Pax-6 (Homo sapiens) (P26367 whole entry, looked up): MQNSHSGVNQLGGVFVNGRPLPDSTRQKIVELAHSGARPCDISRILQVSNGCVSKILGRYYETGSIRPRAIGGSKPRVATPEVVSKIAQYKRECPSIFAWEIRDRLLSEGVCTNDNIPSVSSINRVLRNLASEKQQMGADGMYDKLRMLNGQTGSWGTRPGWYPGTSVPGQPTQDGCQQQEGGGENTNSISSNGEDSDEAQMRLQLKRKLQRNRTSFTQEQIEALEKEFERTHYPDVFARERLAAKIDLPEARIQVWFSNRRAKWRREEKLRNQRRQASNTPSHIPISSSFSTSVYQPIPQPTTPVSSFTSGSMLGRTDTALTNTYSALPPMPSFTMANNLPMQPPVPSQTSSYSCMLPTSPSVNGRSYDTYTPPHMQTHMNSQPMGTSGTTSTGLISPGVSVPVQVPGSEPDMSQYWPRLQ
Sequence of Bile acid receptor (Homo sapiens) (Q96RI1 whole entry, looked up): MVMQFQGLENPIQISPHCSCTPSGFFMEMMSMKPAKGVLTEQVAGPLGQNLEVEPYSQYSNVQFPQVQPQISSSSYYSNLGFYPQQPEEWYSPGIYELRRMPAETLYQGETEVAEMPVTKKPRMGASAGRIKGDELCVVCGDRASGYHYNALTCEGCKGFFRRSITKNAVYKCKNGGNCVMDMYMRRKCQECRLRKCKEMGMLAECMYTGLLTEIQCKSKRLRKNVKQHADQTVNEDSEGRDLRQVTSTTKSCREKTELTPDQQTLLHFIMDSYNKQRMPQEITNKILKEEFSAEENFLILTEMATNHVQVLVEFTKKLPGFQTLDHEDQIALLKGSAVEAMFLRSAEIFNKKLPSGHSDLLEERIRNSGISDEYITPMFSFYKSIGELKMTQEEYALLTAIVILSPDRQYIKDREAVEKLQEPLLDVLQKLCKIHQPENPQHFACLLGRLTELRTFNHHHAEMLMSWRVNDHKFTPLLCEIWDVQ
Sequence of Hypoxia-inducible factor 1-alpha (Homo sapiens) (Q16665 whole entry, looked up): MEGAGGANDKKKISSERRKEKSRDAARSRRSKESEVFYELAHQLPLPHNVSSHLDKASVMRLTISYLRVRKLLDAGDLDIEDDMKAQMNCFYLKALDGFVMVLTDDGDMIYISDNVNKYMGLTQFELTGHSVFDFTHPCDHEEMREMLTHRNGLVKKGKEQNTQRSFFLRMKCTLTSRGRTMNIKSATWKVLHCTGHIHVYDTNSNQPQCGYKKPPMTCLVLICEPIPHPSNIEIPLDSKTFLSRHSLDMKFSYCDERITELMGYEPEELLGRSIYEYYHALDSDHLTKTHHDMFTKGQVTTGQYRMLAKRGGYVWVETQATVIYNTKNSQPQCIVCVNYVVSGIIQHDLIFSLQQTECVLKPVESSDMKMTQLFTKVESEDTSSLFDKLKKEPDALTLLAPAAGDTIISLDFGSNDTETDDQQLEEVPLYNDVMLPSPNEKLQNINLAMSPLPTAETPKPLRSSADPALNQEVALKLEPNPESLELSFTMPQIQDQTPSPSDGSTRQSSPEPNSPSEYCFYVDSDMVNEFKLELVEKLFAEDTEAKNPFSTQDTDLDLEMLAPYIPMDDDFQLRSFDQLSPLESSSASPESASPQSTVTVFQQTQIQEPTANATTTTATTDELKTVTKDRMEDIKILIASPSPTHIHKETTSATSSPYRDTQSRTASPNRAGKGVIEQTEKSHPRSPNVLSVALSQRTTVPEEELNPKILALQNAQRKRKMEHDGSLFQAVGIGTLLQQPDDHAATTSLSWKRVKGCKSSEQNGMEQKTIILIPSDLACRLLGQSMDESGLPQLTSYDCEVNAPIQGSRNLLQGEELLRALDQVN
Sequence of Signal transducer and activator of transcription 3 (Homo sapiens) (P40763 whole entry, looked up, the tested form may be a part): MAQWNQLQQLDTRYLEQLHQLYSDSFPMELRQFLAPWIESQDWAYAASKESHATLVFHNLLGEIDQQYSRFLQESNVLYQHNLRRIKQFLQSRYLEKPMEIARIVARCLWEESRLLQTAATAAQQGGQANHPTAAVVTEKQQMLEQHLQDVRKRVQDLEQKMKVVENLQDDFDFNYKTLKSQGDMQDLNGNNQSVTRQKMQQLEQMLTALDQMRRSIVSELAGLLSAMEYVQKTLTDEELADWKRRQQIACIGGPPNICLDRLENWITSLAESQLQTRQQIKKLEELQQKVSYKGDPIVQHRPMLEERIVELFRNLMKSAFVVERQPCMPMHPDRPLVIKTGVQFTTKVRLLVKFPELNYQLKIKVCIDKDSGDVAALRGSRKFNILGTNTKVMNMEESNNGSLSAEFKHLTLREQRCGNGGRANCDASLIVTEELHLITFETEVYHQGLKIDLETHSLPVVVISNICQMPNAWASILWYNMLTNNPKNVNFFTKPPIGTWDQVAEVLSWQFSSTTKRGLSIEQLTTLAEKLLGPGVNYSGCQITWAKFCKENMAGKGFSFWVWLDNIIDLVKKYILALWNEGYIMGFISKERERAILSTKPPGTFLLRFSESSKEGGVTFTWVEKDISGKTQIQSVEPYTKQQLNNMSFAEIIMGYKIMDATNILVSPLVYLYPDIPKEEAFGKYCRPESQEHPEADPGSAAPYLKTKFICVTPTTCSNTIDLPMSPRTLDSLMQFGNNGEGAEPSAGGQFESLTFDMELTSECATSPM

Cc1cc(F)ccc1-c1cc(N2CC[C@@H](O)[C@H]2CO)ncc1N(C)C(=O)C(C)(C)c1cc(C(F)(F)F)cc(C(F)(F)F)c1
active: [11] 0.35 µM
not listed: [19] | [20]
inactive: all other assays above

CN(C[C@@H](CC[N+]12CCC(C3CCCCC3)(CC1)CC2)c1ccc(Cl)c(Cl)c1)C(=O)c1cc(C(F)(F)F)cc(C(F)(F)F)c1
not listed: [12]
inactive: all other assays above

NC(=O)c1nc(-c2cccc(-c3cc(F)ccc3OCC(F)(F)C(F)(F)F)c2)n[nH]1
inactive: [2] | [3] | [4] | [5] | [7] | [14] | [17]
active: [1] 51.6 µM | [6] 2.7 µM | [8] 59.9 µM | [19] 51.2 µM | [10] 24.3 µM | [11] 8.11 µM | [15] 16.9 µM | [16] 10.3 µM | [18] 43.7 µM | [20] 33 µM

COc1ccc2cc(S(=O)(=O)N[C@H](CC(=O)N[C@H](Cc3ccc(CN4[C@H](C)CCC[C@@H]4C)cc3)C(=O)N(C)C(C)C)c3ccc4c(c3)OCO4)ccc2c1
active: [3] 11 µM | [6] 1.38 µM | [16] 0.564 µM | [18] 11 µM
not listed: [13] | [19] | [20]
inactive: all other assays above

CCCCCCCCOC(=O)c1cc(O)c(O)c(O)c1
active: [6] 16.9 µM | [11] 11.1 µM
not listed: [13] | [20]
inactive: all other assays above

CC(C)(C)c1csc(-c2cc3cc(OCc4ccccc4CC(=O)O)ccc3o2)n1
active: [3] 33.4 µM | [8] 62.7 µM | [10] 7.32 µM | [12] 33.4 µM | [16] 6.91 µM | [18] 6.62 µM
not listed: [13] | [19]
inactive: all other assays above

CCN(Cc1cccnc1)C(=O)c1cccc(Cl)c1[C@]1(C)C(=O)N(Cc2ccc(OC)cc2OC)c2ccc(Cl)cc21
active: [3] 7.7 µM | [8] 40.4 µM | [19] 7.17 µM | [9] 1.47 µM | [10] 3.83 µM | [11] 0.143 µM | [16] 3.23 µM | [18] 4.5 µM
not listed: [13] | [20]
inactive: all other assays above

CC/C(=C(/CC)c1ccc(O)cc1)c1ccc(O)cc1
inactive: [1] | [2] | [3] | [4] | [5] | [6] | [7] | [8] | [10] | [14] | [15] | [16] | [17] | [18] | [20]
active: [1] 15.4 µM and 2.2 µM | [3] 11.1 µM | [8] 20 µM and 18.7 µM and 20.2 µM | [10] 14.9 µM and 5.16 µM | [14] 11.1 µM | [15] 18.2 µM | [20] 11.1 µM and 16.2 µM and 5.89 µM

CN(C)c1ccc(C(=C2C=CC(=[N+](C)C)C=C2)c2ccc(N(C)C)cc2)cc1
active: [1] 2.87 µM | [3] 2.28 µM | [4] 2.03 µM | [8] 6.63 µM | [9] 5.8 µM | [11] 2.19 µM | [15] 1.69 µM | [18] 0.99 µM | [20] 2.96 µM
not listed: [19]
inactive: all other assays above

COc1cc(C(=O)NC2CCN(C)CC2)ccc1Nc1ncc2c(n1)N(C1CCCC1)CC(F)(F)C(=O)N2C
active: [2] 0.872 µM | [3] 4.8 µM | [19] 2.37 µM | [10] 3.75 µM | [11] 1.01 µM | [15] 0.525 µM | [16] 1.56 µM | [20] 4.26 µM
not listed: [13]
inactive: all other assays above

O=CCCCC=O
inactive: [1] | [2] | [3] | [4] | [5] | [6] | [7] | [8] | [19] | [9] | [10] | [11] | [12] | [13] | [14] | [15] | [16] | [17] | [18]
active: [3] 125 µM | [20] 71.9 µM and 100 µM

CCO[Si](CCCNC(N)=O)(OCC)OCC
active: [6] 6.4 µM
inactive: all other assays above
